# Compound activity from PubChem BioAssay.
# SMARCA2 activ: increases SMARCA2 function in MMTV reporter cells; MG213 cells, MMTV-luciferase reporter, dexamethasone, overnight; activation, % at 9.1 µM; 1% of 370,000 active; AID 652017; in the data active means activation above about 7.8%;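 further: 0% = vehicle wells and 100% = reference activator wells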
# HSF-1 act: increases HSF-1 driven luciferase reporter signal | NIH3T3-HGL HSF-1 luciferase reporter, MG132, 8 h; 100% = twice DMSO control signal | activation, % at 9 µM | 1.7% of 300,000 active;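 active means mean replicate activation of at least 50% with a set share of replicates each reaching 50%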;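 further: 0% = median of the neutral control wells and 100% = twice that signal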
# MITF TRPM1 HTS: activators of MITF-driven TRPM1 promoter activity in SK-MEL-5 cells; SK-MEL-5 TRPM1-promoter luciferase, 24 h; % of positive control, neutral wells = 0; activation, % at 12.5 µM; 0.75% of 300,000 active;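 active means mean activation of at least 80% with every replicate also reaching 80%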;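 further: 0% = neutral control wells and 100% = parthenolide positive control wells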
# Wnt act: activators of Wnt/beta-catenin signaling; Wnt/beta-catenin reporter cell assay, activator, plate reader; activation, % at 9.35 µM; 1.2% of 300,000 active; in the data active means activation above about 30%, passing the limit was not always enough;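 further: 0% = neutral control wells and 100% = positive control wells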
# HSF1 inh: HSF1 inhibition; activity change, negative = inhibition, % at 7.5 µM (by protocol); NIH3T3-HGL HSE-luciferase, MG132-induced, luminescence 8 h; hits give low values; 0.77% of 300,000 active;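 active means more than half of replicate wells show activity change below -50%, luminescence cut by over half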;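 further: luciferase reports HSF-1 transcriptional activity via heat shock element; 0% = median of DMSO wells and -100% = zero luminescence signal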
# esBAF inh: inhibitors of esBAF chromatin remodeling in mouse ES cells. Bmi1-luciferase knock-in reporter, 24 h; 100% = twice the neutral-well signal. reporter increase, % at 12.5 µM. 2% of 350,000 active; in the data active means activation above about 40%;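 further: 0% = median of the plate's neutral control wells and 100% = double that signal; a rise in the Bmi1 reporter signal indicates esBAF inhibition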
# SMARCA2 act conf: confirmation of SMARCA2 (BRM) function activators; 30% of 3,500 active; MG213 cells, MMTV-luciferase with dexamethasone, luminescence, overnight; MG213 cells expressing E1A, Rb sequestered; DMSO wells 0%, reference activator 100%; shares compounds with SMARCA2 activ; AID 652260; activation, % at 9.1 µM;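 active means activation above its plate's cutoff, the mean activation of tested wells plus 3 SD, cut at about 7.9% in these data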
# VP16 Luc act: activates GAL4-VP16 luciferase, flagging SMARCA2 activator hits; shares compounds with SMARCA2 activ; 41% of 3,500 active; HEK293 GAL4-VP16 pG5luc reporter, luciferase luminescence; scaled: DMSO wells 0%, SAHA wells 100%; activation, % at 9.1 µM;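 active means activation above the solvent-only control well mean plus 3 SD, averaged across control plates, cut at about 5.2% in these data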
# Numbers without * were called inactive; ? = inconclusive; / = no result shown. The list is not random: actives were taken first. Their share in the collection is about 4.3%.
SMILES,SMARCA2 activ,HSF-1 act,MITF TRPM1 HTS,Wnt act,HSF1 inh,esBAF inh,SMARCA2 act conf,VP16 Luc act
Clc1ccc2oc(-c3ccccc3)cc(=NCCCN3CCOCC3)c2c1,17*,/,103*,57*,/,/,14*,5.6*
Cc1cc(C)nc(Nc2ccccc2F)n1,-1,12,/,1,6,14,/,/
CO[C@@H]1CN(C)C(=O)c2ccc(NC(=O)Nc3cccc(F)c3)cc2OC[C@@H](C)N(C(=O)C2CC2)C[C@H]1C,/,/,/,/,/,0,/,/
C[C@H](CO)N1C[C@H](C)[C@H](CN(C)C)Oc2ncc(C#Cc3ccccc3)cc2C1=O,/,/,/,/,/,2,/,/
Cc1ccc(C(=O)c2cc(C)sc2NC(=O)CN2CCN(C(=O)c3ccco3)CC2)cc1,8.8*,-14,/,-6,-6,4,0,0
COc1ccc(-c2cnc3c(c2)C(=O)N([C@@H](C)CO)C[C@H](C)[C@H](CN(C)C(=O)C2CC2)O3)cc1,/,/,/,/,/,0,/,/
C[C@@H]1CCCCO[C@H](CN(C)C(=O)c2ccncc2)[C@H](C)CN([C@@H](C)CO)C(=O)c2cc(NC(=O)NC3CCCCC3)ccc2O1,/,/,/,/,/,1,/,/
CC(=O)Nc1sc(NC(=O)c2ccc([N+](=O)[O-])cc2)nc1-c1cccs1,9.4*,18,/,0,9,/,-5,0
CSc1nsc(SCC(=O)Nc2ccc(C(C)=O)cc2)n1,13*,28,37,/,29,48*,5,10*
N#C/C(=N\Nc1cccc(F)c1)C(=N)N1CCCCCC1,8.5*,?,?,13,21,/,7,11*
Cc1ccc(NC(=O)c2cc(NC(=O)c3ccco3)ccc2N2CCCCC2)cc1,0,7,-3,/,1,0,/,/
Cc1cc2nc(-c3nnnn3-c3c(C)cccc3C)c(=O)[nH]c2cc1C,8.0*,/,/,-3,/,/,-3,1
CCN1[C@H](C(=O)NC2CCCC2)[C@@H](CO)[C@@H]2Cn3c(ccc(-c4ccccc4F)c3=O)[C@@H]21,/,/,/,/,/,5,/,/
CC(C)(C(=O)c1ccccc1)/[N+]([O-])=C/c1ccccc1,6,-5,-6,/,1,-4,/,/
CS(=O)(=O)Nc1ccc(C(=O)Nc2ccc3ccccc3c2)cc1,8.4*,42,/,2,11,16,16*,7.2*
O=C(Cc1ccccn1)NCC[C@H]1CC[C@@H](NC(=O)Nc2ccccc2)[C@@H](CO)O1,/,/,/,/,/,1,/,/
C[C@@H]1CN([C@H](C)CO)C(=O)c2cc(C3=CCCC3)cnc2O[C@@H]1CN(C)Cc1cccc(F)c1,/,/,/,/,/,0,/,/
C[C@H](CO)N1C[C@H](C)[C@@H](CN(C)Cc2ccc(Oc3ccccc3)cc2)Oc2c(NC(=O)c3ccc(-c4nccs4)cc3)cccc2C1=O,/,/,/,/,/,6,/,/
CCOc1ccc(NC(=O)c2nccnc2CO)cc1,9.8*,24,53,/,15,-1,4,9.8*
CCc1ccc2[nH]c(=O)c(CN(CCN(CC)CC)C(=O)Nc3ccccc3OC)cc2c1,9.0*,-2,0,/,-5,1,-1,1
Cc1cccn2cc(-c3cccc(NC(=O)c4cccs4)c3)nc12,9.4*,20,61,13,7,/,6,2
C[C@H](CO)N1C[C@H](C)[C@H](CN(C)Cc2ccncc2)Oc2ncc(C#CCC3CCCC3)cc2C1=O,/,/,/,/,/,5,/,/
Cc1nc2ccc(Cl)cc2nc(C)/c1=N\O,8.1*,25,15,/,12,20,9.7*,8.7*
COc1ccc(-c2cc(COc3ccccc3)on2)cc1,8.4*,35,79,21,38,/,4,7.2*
O=C(O)CC(c1ccc(Cl)cc1)N1Cc2ccccc2C1=O (stereo unspecified),-1,-3,-4,-1,-2,-10,/,/
CO[C@@H]1CN(C)C(=O)c2ccc(NC(=O)c3ccccc3F)cc2OC[C@H](C)N(CC2CCOCC2)C[C@H]1C,/,/,/,/,/,3,/,/
